Experimental data reported in PubChem BioAssay AID1159580 (chemical genetic matrix, 2015).
Hit rate of the full screen: of about 5,500 compounds, about 2,000 (36%) were called active. Not shown: some 18% with an inconclusive outcome. Rule as the data show it: active = normalized growth mostly below about 0.91 (no sharp cut-off); inconclusive = no clear call, values can overlap the other calls; inactive = mostly above about 0.92. The list shows a part of the results.

Test: chemical genetic growth profiling, strain panel (AID 1159580);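 also: tested at 20 µM; growth read once vehicle control cultures reached saturation at 30 °C; 1 = growth at the plate median or of vehicle wells; lower values mean less growth of the strain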
Details: growth OD
[1] = S. cerevisiae deletion strains, locus YAL013W, strain DEP1, active compounds read low
[2] = S. cerevisiae deletion strains, locus YBR229C, strain ROT2, active compounds read low
[3] = S. cerevisiae deletion strains, locus YDL101C, strain DUN1, active compounds read low
[4] = S. cerevisiae deletion strains, locus YDR150W, strain NUM1, active compounds read low
[5] = S. cerevisiae deletion strains, locus YEL061C, strain CIN8, active compounds read low
[6] = S. cerevisiae deletion strains, locus YGR078C, strain PAC10, active compounds read low
[7] = S. cerevisiae deletion strains, locus YHR030C, strain SLT2, active compounds read low
[8] = S. cerevisiae deletion strains, locus YHR087W, strain rtc3, active compounds read low
[9] = S. cerevisiae deletion strains, locus YJR043C, strain POL32, active compounds read low
[10] = S. cerevisiae deletion strains, locus YJR075W, strain HOC1, active compounds read low
[11] = S. cerevisiae deletion strains, locus YLR039C, strain RIC1, active compounds read low
[12] = S. cerevisiae deletion strains, locus YLR058C, strain SHM2 (second series), active compounds read low
[13] = S. cerevisiae deletion strains, locus YLR085C, strain ARP6, active compounds read low
[14] = S. cerevisiae deletion strains, locus YLR262C, strain YPT6, active compounds read low
[15] = S. cerevisiae deletion strains, locus YML094W, strain GIM5, active compounds read low
[16] = S. cerevisiae deletion strains, locus YMR219W, strain ESC1, active compounds read low
[17] = S. cerevisiae deletion strains, locus YMR263W, strain SAP30, active compounds read low
[18] = S. cerevisiae deletion strains, locus YMR307W, strain GAS1, active compounds read low
[19] = S. cerevisiae deletion strains, locus YNL153C, strain GIM3, active compounds read low
[20] = S. cerevisiae deletion strains, locus YNL298W, strain CLA4 (second series), active compounds read low
[21] = S. cerevisiae deletion strains, locus YNL322C, strain KRE1, active compounds read low
[22] = S. cerevisiae deletion strains, locus YNR030W, strain Alg12, active compounds read low
[23] = S. cerevisiae deletion strains, locus YOL006C, strain TOP1, active compounds read low
[24] = S. cerevisiae deletion strains, locus YPL055C, strain LGE1, active compounds read low
[25] = S. cerevisiae deletion strains, locus YPL241C, strain CIN2, active compounds read low
[26] = S. cerevisiae deletion strains, locus YPR135W, strain CTF4, active compounds read low

Measured: normalized growth

Cc1nn(-c2ccccc2)nc1C(=O)NC(=O)N1CCCC1
inactive: [1] 0.992 | [2] 0.983 | [3] 0.949 | S. cerevisiae deletion strains, locus YDL134C, strain PPH21, active compounds read low 1.01 | [4] 0.871 | [5] 1.02 | [6] 0.964 | [7] 0.94 | [8] 1.03 | [9] 0.977 | [10] 0.995 | [11] 0.998 | [12] 0.997 | [13] 1.02 | [14] 1.02 | [15] 1.02 | [16] 0.997 | [17] 0.987 | [18] 0.927 | S. cerevisiae deletion strains, locus YNL128W, strain TEP1, active compounds read low 0.991 | [19] 0.986 | [20] 1.01 | [21] 0.995 | [22] 1 | [23] 0.955 | [24] 1 | [25] 0.965 | [26] 0.949

Cc1c(C(=O)O)cc(-c2ccccc2)n1-c1ccccc1
inactive: [1] 0.988 | [2] 1.01 | [3] 1 | [4] 0.892 | [5] 0.941 | [6] 0.999 | [8] 0.985 | S. cerevisiae deletion strains, locus YJL187C, strain SWE1, active compounds read low 0.988 | [9] 0.999 | [10] 0.959 | S. cerevisiae deletion strains, locus YKL190W, strain CNB1, active compounds read low 0.975 | [12] 1.01 | [15] 0.945 | [16] 0.998 | [17] 0.981 | [19] 0.952 | [20] 0.869 | [21] 1 | [22] 0.923 | [23] 0.85 | [24] 0.865 | [25] 0.907 | S. cerevisiae strains, strain wild type, active compounds read low 0.987
active: [7] 0.613 | [11] 0.674 | [13] 0.654 | [14] 0.66 | [18] 0.467 | [26] 0.64
